Source: PubChem BioAssay (NCATS)
Inconclusive results are not listed. The source made the active and inactive calls. Calls come from the whole dose curve; as a rule, active = well fitted inhibition curve with a large enough effect; inconclusive = small, poorly fitted or top-dose-only effect; inactive = no such curve, though single readings can be large or run the other way.

tested on: Zika virus NS2B-NS3 protease (linked construct); test: Primary screen NINDS Rhodamine qHTS for Zika virus inhibitors (AID 1347160); details: purified NS2B-NS3 protease, Rhodamine110 substrate fluorescence; series mostly up to 33.1 µM; note: nearly all actives have a fitted effect of over 55% in size
How it was run: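 Aprotinin served as in-plate control. Conditions: 25 nM linked NS2B-NS3, pH 8.0 Tris buffer, titrated compounds, 15 min preincubation and 15 min reaction with 1.5 microM Rhod110 substrate at room temperature.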
Potency is the fitted concentration of half-maximal effect.

Structure (SMILES) | Potency
Cc1cc(C)c2nc(-c3ccccn3)cc(C(=O)Nc3ccc(S(=O)(=O)Nc4onc(C)c4C)cc3)c2c1 | 2.24 µM (active)
O=C1NC(=O)/C(=C/c2cccc(C(F)(F)F)c2)S1 | 3.55 µM (active)
COc1ccc(C2C(C(=O)O)C(C(=O)O)C2c2ccc(OC)cc2O[C@@H]2O[C@H](CO)[C@@H](O)[C@H](O)[C@H]2O)c(O[C@@H]2O[C@H](CO)[C@@H](O)[C@H](O)[C@H]2O)c1 (stereo partly specified) | inactive

tested on: not listed separately; test: Confirmatory screen NINDS Rhodamine qHTS for Zika virus inhibitors (AID 1347161); details: purified enzyme assay, Rhodamine110 substrate fluorescence, 15 min; series mostly up to 114 µM; note: nearly all actives have a fitted effect of over 60% in size
How it was run: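 Each compound, titrated, sat 15 min with 25 nM linked protease before 1.5 microM Rhodamine110 substrate went in. Fluorescence gain over the next 15 min, in pH 8.0 Tris with Tween 20, gave Hill-fitted curves.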

Structure (SMILES) | Potency
Cc1cc(C)c2nc(-c3ccccn3)cc(C(=O)Nc3ccc(S(=O)(=O)Nc4onc(C)c4C)cc3)c2c1 | 3.12 µM (active)
O=C1NC(=O)/C(=C/c2cccc(C(F)(F)F)c2)S1 | 3.93 µM (active)
COc1ccc(C2C(C(=O)O)C(C(=O)O)C2c2ccc(OC)cc2O[C@@H]2O[C@H](CO)[C@@H](O)[C@H](O)[C@H]2O)c(O[C@@H]2O[C@H](CO)[C@@H](O)[C@H](O)[C@H]2O)c1 (stereo partly specified) | 11.7 µM (active)
